# Reference: PubChem BioAssay (NCI)
# Compounds without any hit were thinned out: in the full panel of roughly 83,000, 20% have a hit.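 48-hour exposure, single concentration, 96-well plates; percent growth endpoint where 0 means no net growth. Active: below 10.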 A number with no mark means an inactive call. Activity calls are given as the source filed them.
# Columns and labels:
# Experiment in all cases: NCI-60 one-dose screen, 48 h (100 = growth as untreated, 0 = no growth, -100 = all killed)
# Settings in all cases: 10 µM
# HCT-15 colon = system: HCT-15 colon
# HT29 colon = system: HT29 colon
# SNB-75 CNS = system: SNB-75 CNS
# SNB-19 CNS = system: SNB-19 CNS
# PC-3 prostate = system: PC-3 prostate
# SK-MEL-5 melanoma = system: SK-MEL-5 melanoma
# UACC-62 melanoma = system: UACC-62 melanoma
# SK-MEL-28 melanoma = system: SK-MEL-28 melanoma
# LOX IMVI melanoma = system: LOX IMVI melanoma
# U251 CNS = system: U251 CNS
SMILES,growth (HCT-15 colon),growth (HT29 colon),growth (SNB-75 CNS),growth (SNB-19 CNS),growth (PC-3 prostate),growth (SK-MEL-5 melanoma),growth (UACC-62 melanoma),growth (SK-MEL-28 melanoma),growth (LOX IMVI melanoma),growth (U251 CNS)
COC1CC(Cn2cc(COc3ccc4ccc(=O)oc4c3)nn2)C(OCc2ccccc2)C(OCc2ccccc2)C1OCc1ccccc1 (centres undefined),88.9%,108%,92.5%,95.1%,92.7%,83.2%,82.6%,105%,,
O=C(CSc1nnc(-c2c[nH]c3ccccc23)n1-c1ccccc1)c1ccc(Br)cc1,44%,57.4%,38.8%,70.2%,46.2%,17.2%,35.2%,34.9%,41.8%,
O=C(/C=C/Nc1ccc(F)cc1F)c1ccc2c(c1)Nc1ccccc1S2,33.1%,70.8%,124%,63.9%,74.8%,76.1%,48.8%,79.2%,65.9%,
Cc1cccc(-c2nc(Nc3ccccc3C(=O)O)c3ccccc3n2)c1,14.3%,39.7%,55.3%,21.2%,29.5%,6.01% (active),28%,50%,,
CC(=O)Nc1ccc(-c2cn(-c3cccc(C(=O)Nc4ccc(Cl)c(C(F)(F)F)c4)c3)nn2)cn1,-57.8% (active),-50.3% (active),88%,-35.3% (active),1.58% (active),38.5%,-62.4% (active),-80.6% (active),-90.8% (active),
CC1=C(c2cc(-c3ccc(Cl)cc3)c(C#N)c(N)n2)C(c2ccccc2)NC(=S)N1 (centres undefined),10.9%,24.7%,36.5%,75.4%,49.8%,58.1%,62.7%,57.7%,-49.2% (active),
COc1cc2c3c(n(CCCn4ccnc4)c(=O)c2cc1OC)-c1nc2c(cc1C3=O)OCO2,52.1%,31.5%,82.8%,25.6%,60.4%,7.02% (active),4.19% (active),80.9%,0.388% (active),
O=C(Cn1cc(CSc2nnc3oc4ccccc4n23)nn1)Nc1ccc(Br)cc1,,103%,-24.5% (active),24.7%,80%,92.4%,49.8%,89.7%,54.9%,54.3%
COc1cc(-c2nc3cc(Cl)c(Cl)cc3[nH]2)ccc1OCc1nnc(-c2ccc(Br)cc2)o1,3.31% (active),10%,-58.8% (active),41.5%,-15.8% (active),,-42.1% (active),-25% (active),,
CN1CCN(c2ccc(Nc3nc(NCCCNC(=O)c4ccc(F)cc4)c4sccc4n3)cc2)CC1,2.85% (active),11.2%,108%,86%,50.9%,,63.7%,-45.3% (active),13.4%,
COc1ccc(-c2ccc(/C=N/NC(=O)c3[nH]c4ccc(Br)cc4c3-c3ccccc3)s2)cc1,68.4%,84.5%,88.1%,73.8%,91.7%,106%,45.9%,105%,,
COc1ccc(-c2ccc(SCC(=O)Nc3ccc(C#N)cc3)nn2)cc1,97.3%,130%,93.7%,64.9%,85%,94.4%,72.3%,97.7%,84.7%,
O=C(CNc1nc(-c2ccccc2)cs1)Nc1ccccc1,-70.6% (active),-53.9% (active),29.2%,-68.4% (active),12.3%,-99.5% (active),-90.1% (active),-60.1% (active),-90.1% (active),
Cc1cc(=O)oc2cc(OCCCCOc3ccc(/C=C/C(=O)Nc4ccc(F)c(Cl)c4)cc3)ccc12,97%,111%,116%,93.4%,99.6%,85.2%,92%,93%,,
COc1ccc(-c2ccc(/C=N/NC(=O)c3[nH]c4ccc(Br)cc4c3-c3ccccc3)o2)cc1,26.4%,55.1%,33%,57.6%,55.1%,30.3%,30.4%,46.9%,,
C=C1CCC2C3(C)COC(c4cc(F)cc(F)c4)OC3CCC2(C)C1C/C=C1/C(=O)OCC1O (centres undefined),-34.6% (active),-29.3% (active),-45.9% (active),-78.5% (active),-32.1% (active),-88.6% (active),-15.2% (active),-70.7% (active),,
C#Cc1ccc(S(=O)(=O)Nc2cccc(-c3csc(NC(C)=O)n3)c2)cc1,67.1%,71.4%,60.4%,83.6%,62.3%,43.2%,48.7%,89.4%,54.6%,
O=C(Cn1nc(-c2ccccc2)ccc1=O)NN1C(=O)c2ccccc2C1=O,99.2%,120%,107%,89.8%,97.8%,100%,106%,108%,92.7%,
O=C(N/C(=C1/OCCN1Cc1ccccc1)[P+](c1ccccc1)(c1ccccc1)c1ccccc1)c1ccccc1,77.8%,14.6%,26.9%,10.4%,22.5%,-100% (active),-36.4% (active),22.8%,6.07% (active),
O=C1Nc2ccc(F)cc2/C1=C/c1cccc(OCc2ccccc2)c1,0.287% (active),20.6%,66.2%,23.9%,20.4%,-24.7% (active),16.5%,36.2%,-79.5% (active),
CC(=C(c1ccc(OCCN2CCCCC2)cc1)c1ccc(OCCN2CCCCC2)cc1)c1ccccc1,-0.0525% (active),-26.2% (active),84.1%,38.7%,47.5%,-90.9% (active),,-93.9% (active),,
O=C(CSc1nnc(-c2c[nH]c3ccccc23)n1-c1ccccc1)Nc1ccc(C(=O)/C=C/c2cccc([N+](=O)[O-])c2)cc1,84.1%,101%,99.8%,86.5%,87%,91.3%,76.5%,102%,75.6%,
N#Cc1c(-c2ccc(F)cc2)nc(SCc2ccc([N+](=O)[O-])cc2)nc1N1CCOCC1,72.8%,86.6%,7.62% (active),46%,59.1%,61.9%,62.7%,82.1%,84.7%,
Clc1ccc(/C=N/Nc2ncnc3sc4c(c23)CCN(Cc2ccccc2)C4)cc1,-25.1% (active),-75.3% (active),-85% (active),18.4%,-59.7% (active),38.9%,18.9%,-19% (active),-52.1% (active),
O=C(CN1CCN(c2ncnc3c2cnn3-c2ccccc2)CC1)Nc1nncs1,-30.7% (active),-61.5% (active),-75% (active),58.4%,-36.1% (active),29.4%,17.4%,72.3%,-87.4% (active),
O=C(CS(=O)(=O)c1oc(-c2ccc(Cl)cc2)nc1S(=O)(=O)c1ccc(Cl)cc1)N1CCOCC1,-53.6% (active),-48.9% (active),54.7%,86.2%,63.3%,77.6%,56.7%,35%,,
CO[C@@H]1CSSC1Cn1nc(-c2ccc(Oc3ccccc3)cc2)c2c(N)ncnc21 (some centres undefined),37.2%,28.5%,97.9%,69.1%,43.6%,7.95% (active),-53.9% (active),-34.4% (active),39.4%,
Cc1ccc(-c2cc(C(=O)N=Nc3c(O)[nH]c4ccccc34)c3ccccc3n2)cc1,7.91% (active),37.9%,85.7%,58%,48.5%,36.9%,61.6%,59.4%,-40.4% (active),
CN1CCO/C1=C(/NC(=O)c1ccc(Cl)cc1)[P+](c1ccccc1)(c1ccccc1)c1ccccc1,,57.7%,91.6%,76.5%,68.2%,70.3%,48.5%,75.5%,39.8%,84.1%
